Screens: PubChem, Broad Institute
Rows were chosen to be rich in hits. Some 1.7% of all compounds tested hit in one or more screens of this group.
FGF22 binding = binders of recombinant human FGF22 by thermal shift; SYPRO orange fluorescence; percent of sucrose octasulfate shift, DMSO zero; activity (Tm shift, normalised), % at 9.99 µM; actives 1.5% (n = 340,000);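 active means mean Tm shift, scaled 0 neutral to 100 positive control, at about 1.3% or above, every replicate too, limit read from the data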
Target sequence (Q9HCT0 whole entry, looked up): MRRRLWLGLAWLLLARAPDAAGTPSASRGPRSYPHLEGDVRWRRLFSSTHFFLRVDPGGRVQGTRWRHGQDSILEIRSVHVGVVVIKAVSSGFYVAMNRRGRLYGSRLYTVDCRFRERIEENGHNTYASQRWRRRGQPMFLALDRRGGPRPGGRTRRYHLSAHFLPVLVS
Vif inh = inhibitors of HIV Vif | HEK293T cells, Vif self-association by quenched fluorescence, imaging, 24 h | inhibition, % at 7.49 µM | actives 0.35% (n = 340,000); in the data active means inhibition above about 50%, passing the limit was not always enough
F508del corr = CFTR F508del correction in bronchial cells; activity (quench increase), % at 7.58 µM; CFBE cells, YFP halide quenching; stimulated with forskolin plus potentiator P3; % fluorescence drop versus neutral controls; AID 720511; actives 0.36% (n = 350,000);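 active means mean added fluorescence quench of at least 8% versus neutral control, with both replicates also reaching 8%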;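 further: cells transiently co-express mutant CFTR-F508del with the halide-sensitive YFP; corrector assay measuring rescue of mutant channel to the surface after 24 h compound exposure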
Starred values were filed as active, the others as inactive; i = inactive; . = not tested or not shown.

SMILES	FGF22 binding	Vif inh	F508del corr
CN(C)c1ccc(/C=C2\SC(N3CCCCC3)=NC2=O)cc1	-0.3	196.0*	3.0
C/C(N)=C(/C#N)C(=O)CSc1nnc(C)n1-c1ccccc1	43.3*	14.2	0.3
Cc1cc(C)n(C(=O)c2ccc([N+](=O)[O-])cc2N)n1	43.1*	17.4	0.6
CCS(=O)(=O)N1CC(=O)N2[C@@H](CO)[C@H](c3ccc(C#CCc4ccccc4)cc3)[C@@H]2C1	.	.	-0.5
COCCN(C(=O)CCC(=O)Nc1nccs1)C(C(=O)NC(C)(C)C)c1ccc(C)cc1 (stereo not drawn)	0.1	84.2*	1.1
CC(C)NC(=O)N(C)C[C@H]1Oc2ccc(NC(=O)CCCCCC(=O)Nc3ccccc3N)cc2CC(=O)N([C@H](C)CO)C[C@H]1C	-0.3	.	0.6
O=c1[nH]c2ccccc2nc1/C=C/c1ccc(F)cc1	43.0*	0.1	-1.6
COCCn1nnnc1C(c1cccc(OC)c1OC)N1CCN(C(=O)c2ccco2)CC1 (stereo not drawn)	0.2	4.6	0.6
CCOc1ccc(/C=C/c2c([N+](=O)[O-])c(=O)n(C)c(=O)n2C)cc1	0.2	16.1	-3.8
COCC(=O)N(C)C[C@H]1Oc2ncc(C#Cc3ccc(F)cc3)cc2C(=O)N([C@@H](C)CO)C[C@@H]1C	0.1	.	-0.1
COc1ccc(S(=O)(=O)N(C)C[C@H]2OCCCC[C@@H](C)Oc3ccc(NC(=O)Nc4ccc(C(F)(F)F)cc4)cc3C(=O)N([C@H](C)CO)C[C@H]2C)cc1	0.4	.	-1.4
S=c1nc(C2COc3ccccc3O2)[nH][nH]1 (stereo not drawn)	43.3*	-10.5	-1.7
CCOC(=O)C1=C(O)/C(=C/c2ccc(OCC(=O)O)c(OC)c2)SC1=Nc1ccc(OCC)cc1	0.0	6.0	.
COc1ccc(C(=O)NCc2nnc(SCC(=O)N3CCC(C)CC3)o2)cc1OC	.	2.8	.
CCCNC(=O)Cn1c(=O)/c(=C/c2ccc(-c3cccc([N+](=O)[O-])c3)o2)s/c1=C\C(=O)C(C)(C)C	43.7*	13.1	1.4
CCCS(=O)(=O)c1cnc(C2COc3ccccc3O2)nc1N (stereo not drawn)	0.1	79.9*	1.2
C[C@@H]1CN([C@H](C)CO)C(=O)c2cc(-c3ccccc3F)cnc2O[C@H]1CN(C)C(=O)C1CC1	-0.2	.	0.3
Cc1noc(C)c1NC(=O)N(C)C[C@H]1Oc2ccc(NS(=O)(=O)c3c(C)noc3C)cc2CC(=O)N([C@H](C)CO)C[C@@H]1C	0.1	.	-3.1
C=CCNC(=O)/C(C#N)=C/c1ccc2c(c1)OCCO2	43.5*	-3.8	-0.6
C[C@@H]1CN([C@H](C)CO)C(=O)c2cccc(NS(C)(=O)=O)c2O[C@H]1CN(C)S(=O)(=O)c1ccccc1	-0.1	.	-0.8
NS(=O)(=O)c1ccc(NC(=O)Nc2ccccc2)cc1	-0.2	-6.1	1.7
CCCc1ccc(OCC(=O)Nc2cc(S(=O)(=O)CC)ccc2O)cc1	44.2*	-17.2	2.3
Cc1cc(C)n(/C(=C\N(C)C)C(=O)c2cccc([N+](=O)[O-])c2)n1	-0.3	-14.7	-1.6
O=C(CCCN1C(=O)/C(=C\c2cccc(Br)c2)SC1=S)Nc1ccc(C(=O)O)cc1	0.1	77.1*	1.7
CCCC(=O)Nc1ccc(NC(=O)c2cccs2)cn1	.	-2.2	.
SMILES	FGF22 binding	Vif inh	F508del corr
CN(C)C(=O)c1ccc(-c2ccc3c(c2)[C@H]2[C@H](CCN2C(=O)c2ccc4c(c2)OCO4)[C@@H](CO)N3)cc1	.	.	1.8
C[C@H]1CCCCO[C@H](CN(C)S(=O)(=O)c2ccc(F)cc2)[C@@H](C)CN([C@@H](C)CO)C(=O)c2cc(NS(=O)(=O)c3cccs3)ccc2O1	-0.7	.	-0.7
O=C(O)c1cc(NS(=O)(=O)c2ccc3ccccc3c2)ccc1O	.	10.4	-1.3
CCOc1ccccc1OCC(=O)Nc1nc2ccccc2[nH]1	0.0	1.0	1.7
CCN(c1ccccc1)S(=O)(=O)c1cc2c(cc1C)N(C)CCO2	43.1*	26.5	-4.0
c1cncc(CNc2ncnc3ccc(-c4cccnc4)cc23)c1	44.8*	8.2	-0.9
C[C@H](CO)N1C[C@H](C)[C@H](CN(C)S(=O)(=O)c2ccc(F)cc2)Oc2ccc(NC(=O)NC3CCCCC3)cc2C1=O	-0.5	.	1.1
CCOc1ncccc1C(=O)N1CCCSC1=Nc1ccc(C(C)=O)cc1	43.4*	8.2	-1.2
COc1ccc2nc(C)cc(NCc3ccc(F)cc3)c2c1	0.0	90.8*	1.3
COc1cccc(S(=O)(=O)N[C@H]2C=C[C@@H](CC(=O)NC3Cc4ccccc4C3)O[C@@H]2CO)c1	-0.3	.	0.8
C1CCC(Nc2nc3nonc3nc2N2CCSCC2)C1	0.0	4.4	-0.9
CNC[C@@H]1Oc2ccc(NC(=O)CCCN(C)C)cc2C(=O)N([C@@H](C)CO)C[C@H]1C	0.4	.	1.6
Cc1cc(=O)[nH]c(=O)n1Cc1ccccc1	42.9*	-2.5	-1.3
O=C(N[C@@H]1CC[C@H](CCn2cc(Cc3ccccc3)nn2)O[C@H]1CO)c1ccccn1	0.0	.	-3.0
COc1cc(OC)cc(C(=O)Nn2c(C)nc3ccccc3c2=O)c1	.	-6.0	.
Cc1ccc(S(=O)(=O)Nc2ccc3c(c2)CC(=O)N([C@@H](C)CO)C[C@@H](C)[C@@H](CN(C)C(=O)Nc2cccc4ccccc24)O3)cc1	-0.6	.	-5.4
Cc1ccc(S(=O)(=O)N2CCOCC2)cc1NC(=O)COC(=O)c1ccc(Cl)nc1	-0.1	-1.6	10.4*
CCCNC(=O)N[C@@H]1C=C[C@H](CC(=O)N2CCN(C)CC2)O[C@@H]1CO	-0.2	.	-1.8
CC(=O)Nc1cccc(NC(=S)Nc2cccc(Cl)c2Cl)c1	-0.1	6.8	-1.6
O=C(C1CCCC1)N1CC(=O)N2[C@@H](CO)[C@@H](c3ccc(C#Cc4cccc(F)c4)cc3)[C@@H]2C1	.	.	-0.9
COc1ccc(NC(=O)N(C)C[C@H]2Oc3c(cccc3N(C)C)C(=O)N([C@@H](C)CO)C[C@@H]2C)cc1	-0.6	.	0.2
CCCNC(=O)[C@H]1N[C@H]2c3ccc(C4=CCCC4)c(=O)n3C[C@H]2[C@@H]1CO	-0.1	.	1.2
O=[N+]([O-])c1ccccc1S(=O)(=O)N1CCCCC1	.	-0.2	.
c1ccc(CNc2ncnc3ccccc23)cc1	-0.4	-3.3	1.1
O=C(CNC(=O)Cc1ccccc1)NCc1cccs1	0.0	-1.4	0.7
COc1ccccc1S(=O)(=O)N[C@H]1CC[C@@H](CCn2cc(C3CCCC3)nn2)O[C@H]1CO	-0.4	.	2.0
CCOC(=O)c1cnc2ccccc2c1Nc1cccc(C(=O)O)c1	0.0	16.1	1.0
CCOC(=O)CC(NC(=O)c1cccc2c1C(=O)N(Cc1cccnc1)C2)c1ccc(OCC)c(OC)c1 (stereo not drawn)	43.1*	-2.1	-1.1
Cc1cc(-c2nnc(SCC(=O)c3ccc4c(c3)OCCO4)o2)no1	44.4*	-7.3	-3.2
O=C(c1ccccc1)N(CCO)Cc1cc2cc3c(cc2[nH]c1=O)OCCO3	0.3	-2.7	0.0
